# Screening results from PubChem.
# Most compounds without a hit are left out; they make up all but 2.6% or so of the library.
# Cruzain inh noDet = inhibitors of Trypanosoma cruzi cruzain without detergent; Potency, µM, for inactives: max response, negative = inhibition, most hits filed as inhibitors; purified cruzain, Z-FR-AMC fluorescence, no detergent; 2.3% of 200,000 active;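 note: plate controls were enzyme without inhibitor for no effect and buffer without enzyme for full effect; nearly all actives have a fitted effect of over 40% in size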
# Target sequence (P25779 123-467 limits assumed): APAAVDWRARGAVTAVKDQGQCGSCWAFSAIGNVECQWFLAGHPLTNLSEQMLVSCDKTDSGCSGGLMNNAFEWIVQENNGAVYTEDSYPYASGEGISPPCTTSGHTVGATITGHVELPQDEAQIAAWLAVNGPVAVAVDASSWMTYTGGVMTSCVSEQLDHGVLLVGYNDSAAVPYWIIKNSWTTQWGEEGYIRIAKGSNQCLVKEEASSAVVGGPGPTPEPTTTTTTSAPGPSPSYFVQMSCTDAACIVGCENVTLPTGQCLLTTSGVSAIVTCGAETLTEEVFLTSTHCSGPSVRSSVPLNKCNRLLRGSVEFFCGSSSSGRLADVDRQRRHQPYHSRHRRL
#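 Purified cruzain at 1.5 nM, pre-incubated 15 min with compound at room temperature in 100 mM sodium acetate pH 5.5, 5 mM DTT, 0.00005% Triton X-100. Reaction started with 2 uM Z-FR-AMC; AMC fluorescence increase over 60 s gives rate.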
# Cruzain inh Det = cruzain (T. cruzi) inhibition with detergent. P25779. purified cruzain, Z-FR-AMC fluorescence, 0.01% Triton. Potency, µM, for the others: max response, negative = inhibition, most hits filed as inhibitors. 0.43% of 200,000 active;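 note: plate controls were neutral wells for no effect and buffer without enzyme for full effect; nearly all actives have a fitted effect of over 40% in size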
#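 Cruzain (1.5 nM) preincubated 15 min at RT with compound in 100 mM sodium acetate pH 5.5, 5 mM DTT, 0.01% Triton X-100. Reaction started with 2 uM Z-FR-AMC; AMC fluorescence (ex 360/em 450 nm) change over 60 s gave rate.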
# The depositor's hits bear a star; ? = inconclusive. Calls come from the whole dose curve; as a rule, active = well fitted curve in the direction sought with a large enough effect; inconclusive = small, poorly fitted or top-dose-only effect, or another doubt; inactive = no such curve, though single readings can be large; an effect the other way counts as inactive or inconclusive. Potency is the fitted concentration of half-maximal effect.
SMILES,Cruzain inh noDet,Cruzain inh Det
O=C(CSc1ncnc2sc3c(c12)CCCC3)N1CCC(c2noc3ccc(F)cc23)CC1,15.8µM*,2.6%
O=c1c2c(-c3ccccc3)csc2ncn1/N=C/c1c2ccccc2cc2ccccc12,10µM*,-4.6%
O=C(c1cc(C(=O)NCc2ccccc2)c(=O)n(Cc2ccccc2)c1)c1cc(Cl)ccc1O,?,-4.4%
O=C(NC(=S)Nc1nc2c(ccc3ccccc32)s1)c1cccs1,20µM*,-0.8%
O=C(NCc1ccc(F)cc1)c1cccc(N2CCCS2(=O)=O)c1,-8.5%,1.6%
C=CCn1c(C)cc(C(=O)CSc2nc3ccccc3[nH]2)c1C,-6.8%,7.0%
CC1CC(C)CN(C(=O)COC(=O)CCc2nc3ccccc3c(=O)[nH]2)C1 (configuration not stated),0.3%,-0.4%
CC1CCN(S(=O)(=O)c2ccc3c(c2)N(CC(=O)NCc2ccccc2)C(=O)CO3)CC1,-10.2%,-1.4%
COc1cc(OC)c(N(C)S(=O)(=O)c2cccc(C(=O)OCC(=O)c3c[nH]c4ccccc34)c2)cc1Cl,10µM*,-1.1%
O=[N+]([O-])c1ccc(Nc2nc3ccccc3s2)cc1,3.98µM*,3.55µM*
CC(CCC(=O)O)C1CCC2C3CC(O)[C@@H]4CC(O)CC[C@]4(C)C3CC[C@@]12C (some centres not stated),?,5.7%
CCOc1ccc(Nc2cc(C)nc3nc(Cc4ccc(Cl)cc4)nn23)cc1,-3.0%,-5.7%
COc1ccc(S(=O)(=O)N2CCC(c3nc4ccccc4s3)CC2)cc1OC,1.3%,5.2%
O=C(NCCC1=CCCCC1)c1ccc2c(c1)N(Cc1cccc(Cl)c1)C(=O)c1ccccc1S2(=O)=O,?,-1.0%
COc1ccccc1C1Nc2cccc3cccc(c23)N1,25.1µM*,-4.3%
CCOC(=O)c1c(C)sc(-c2c(-c3ccc4c(c3)OCCO4)[nH]c3c2c(=O)n(C)c(=O)n3C)c1O,?,-2.6%
COc1ccc(CNC(=O)Cc2c(C)c3c(cc(C)c4c(C)c(C)oc43)oc2=O)cc1OC,7.2%,-1.1%
O=C(CSc1ccc(Cl)cc1)Nc1nnc(-c2cccc([N+](=O)[O-])c2)s1,?,-1.6%
CCc1nnc(NC(=O)CSc2nccn2Cc2ccc(Cl)cc2)s1,6.2%,-1.2%
COc1ccc2c(c1)Cc1sc(NC(=O)c3ccc(Cl)cc3)nc1-2,3.16µM*,-7.0%
Cc1ccc(C)c(NC(=O)CSc2nc(-c3ccccc3)c(C#N)c(=O)[nH]2)c1,2.3%,-3.3%
c1ccc(C2=Nn3c(nnc3-c3cc(-c4ccccc4)n[nH]3)SC2)cc1,-6.5%,-6.9%
Cc1ccc2nc(C3CCN(C(=O)NCc4ccccc4)CC3)[nH]c2c1,-2.8%,-0.1%
CC(=O)Oc1c(C)cc(OCC(O)CNC(C)C)c(C)c1C (configuration not stated),-10.9%,-0.6%
Cc1ccc(C(=O)NCCc2sc(C)nc2C)cc1,?,25.1µM*
SMILES,Cruzain inh noDet,Cruzain inh Det
COc1nc(N(c2ccccc2)c2ccccc2)nc(-n2ccnc2)n1,-8.6%,-0.1%
COc1cc(OC)c(NC(=O)Cn2c(=O)oc3cc(S(=O)(=O)N4CCCC4)ccc32)cc1Cl,-9.0%,-3.4%
COC(=O)N[C@H](C[N+](=O)[O-])c1cccc(C)c1,6.0%,0.8%
C#CCn1c(COc2ccccc2C)nc2ccccc21,-2.1%,-2.3%
COc1cc(S(=O)(=O)N2CCC(c3nc4ccccc4s3)CC2)ccc1S(=O)(=O)N1CC(C)CC(C)C1 (configuration not stated),3.98µM*,4.0%
Cc1ccc(CC(NC(=O)c2ccccc2)C(=O)N2CCCC2C(=O)O)cc1 (configuration not stated),0.4%,1.8%
COC(=O)c1c(NC(=O)CN(c2ccccc2)S(C)(=O)=O)sc2c1CCCC2,?,-5.9%
N#C[C@H](C(=O)O)C(c1c(Cl)cccc1Cl)[C@H](C#N)C(=O)O,1.5%,1.9%
O=C(Cn1c2ccccc2c(=O)c2ccccc21)N/N=C/c1cc([N+](=O)[O-])ccc1N1CCCCCC1,6.31µM*,-1.8%
C=CCSCC(N)C(=O)O (configuration not stated),0.0%,3.4%
Cc1cc(NC(=O)CNC(=O)C2CCCCC2)no1,2.2%,-3.7%
O=C(CSc1nc(-c2ccccc2F)nc2cc(=O)[nH]n12)Nc1cccc(C(F)(F)F)c1,?,2.2%
CCc1ccccc1NC(=O)c1ccc2c(c1)N(Cc1cc(C)ccc1C)C(=O)c1ccccc1S2(=O)=O,15.8µM*,0.2%
COc1ccc2c(Sc3ccccc3)c(C(=O)NCC(C)c3ccccc3)[nH]c2c1 (configuration not stated),?,-6.1%
COc1ccccc1C(=O)NCC(=O)OCC(=O)c1ccc2c(c1)-c1ccccc1C2,10µM*,?
COc1cccc(/C=N/NC(=O)CC2C(=O)NN=C2C)c1OC (configuration not stated),-0.1%,-10.2%
CCN(CC)C(=O)CSc1nnc([C@@H](N)Cc2ccccc2)o1,25.1µM*,25.1µM*
Cc1ccc(-c2ccc(=O)n(CC(=O)NCCc3ccccc3)n2)cc1,1.0%,1.7%
O=C(N/N=C/C=C\c1ccccc1[N+](=O)[O-])c1cc(-c2ccc3ccccc3c2)n[nH]1,7.94µM*,-12.7%
COC(=O)c1ccccc1NC(=O)c1ccc(COc2ccccc2)o1,-16.9%,-12.3%
COc1cc(-c2cc3n(C)c(C)c(CCC(=O)NCc4ccccc4)c(=O)n3n2)cc(OC)c1OC,1.0%,-1.4%
Cc1onc(-c2c(Cl)cccc2Cl)c1C(=O)NC(=S)Nc1sc2c(c1C(N)=O)CCC(C)C2 (configuration not stated),3.98µM*,3.5%
COc1ccc(CNc2ncnc3c2c(-c2ccccc2)cn3-c2ccccc2)cc1,6.4%,1.1%
COc1ccc(N2CCC(CNC(=S)Nc3cccc(OC)c3)C2)cc1 (configuration not stated),31.6µM*,-7.6%
Cc1ccc(NC(=O)Cc2nnc(SCC(=O)c3ccc(Br)cc3)n2C)cc1Cl,12.6µM*,6.6%
SMILES,Cruzain inh noDet,Cruzain inh Det
CCOc1ccccc1C(=O)NCc1ccc2c(c1)OCO2,-8.4%,2.0%
Cc1cccc(NC(=O)C2CCCC2)c1,9.1%,-0.7%
Cc1cccc(OCCn2nnc3sc4c(c3c2=O)CCCC4)c1,0.9%,-5.3%
C/C(=N\NC(=S)NC(C)C)c1ccc(Cl)s1,-9.6%,-11.3%
O=C(NC(=S)Nc1cc(C(F)(F)F)ccc1N1CCOCC1)c1sc2ccccc2c1Cl,20µM*,3.5%
COc1ccc(CNC(=O)c2ccc3c(c2)N(Cc2ccccc2)C(=O)c2ccccc2S3(=O)=O)cc1,?,0.5%
O=C(C1CCCCC1)N(Cc1cccnc1)c1nc2c(F)cccc2s1,6.5%,-0.5%
Cc1cccc(-c2c3c(=O)n(C)c(=O)n(C)c3c3c(C)nc4ccccc4n23)c1,3.6%,3.6%
CCC(Sc1nc(-c2ccc(F)cc2)nc2c1Cc1c(CO)cnc(C)c1O2)C(=O)Nc1ccc(F)cc1 (configuration not stated),9.4%,0.4%
COc1cccc(C2CC(=O)Nc3c2ccc(C)c3C)c1OC (configuration not stated),-3.2%,-3.5%
COc1ccc(CNC(=O)CSc2nc(-c3ccc(OC)c(OC)c3)cc(C(F)(F)F)n2)cc1,-3.7%,-4.7%
COC(=O)CSCc1nc(-c2ccc(C(=O)OC)cc2)oc1C,-1.1%,-2.5%
COc1cc(C(=O)ON=C2C=C(C)C(=O)C(C)=C2)cc(OC)c1OC,?,3.55µM*
CCOC(=O)c1c(C)[nH]c(C(=O)COC(=O)CCSc2ccccc2)c1C,-16.4%,25.1µM*
NC(=O)N/N=C1\CC[C@H](O)C[C@@H]1CC(=O)O,7.8%,5.5%
